Results reported in PubChem BioAssay (NCATS).
Records with an inconclusive call do not appear. A number with no mark means an inactive call. Calls of active or inactive are those of the source. Calls come from the whole dose curve; as a rule, active = well fitted cell-killing curve with a large enough effect; inconclusive = small, poorly fitted or top-dose-only effect, or effect the other way; inactive = flat fitted curve, though single readings scatter.

Experiment: S16 Schwann cell viability assay (CellTiter-Glo assay) (AID 624031); note: nearly all actives have a fitted effect of over 70% in size;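 for activity change, negative = cytotoxicity: cellular ATP luminescence as a viability measure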
Conditions: S16 rat Schwann cells viability, 24 h; series mostly up to 57.5 µM; activity change, negative = cytotoxicity: at the top concentration
Excerpt: Charcot-Marie-Tooth-Association [CMTA]
National Center for Advancing Translational Sciences [NCATS]
Charcot-Marie-Tooth (CMT) disease was first characterized by Jean-Martin Charcot and Pierre Marie in France and, independently, by Howard Henry Tooth in England in 1886. CMT is one of the most common inherited neurological diseases, affecting approximately 1 in 2,500 Americans. […] The most prevalent type of CMT is known as CMT1A and caused by a duplication of the PMP22 gene which leads to over-expression of this protein. PMP22 is a glycosylated intrinsic membrane protein accounting for 2-5% of the myelin protein content, and its over-expression results in demyelination and subsequently axonal loss.
A pair of cellular transcription-based assays was developed in the S16 rat Schwann cell lines (Hai, M., et al., 2002) stably transfected with orthogonal reporters - firefly luciferase (Fluc) and beta-lactamase (beta-Lac) - whose expression is driven by an intronic regulatory element of the PMP22 gene (Jones, E.A., et al., 2011) to recapitulate endogenous expression of PMP22. A comprehensive library of approved drugs, the NCGC Pharmaceutical Collection (Huang, R., et al., 2011), was screened in the cross-validating platform of the orthogonal reporter assays to identify drug modulators inhibitory towards PMP22 expression.
A set of counter-screens was devised to address non-specific activity of the library. An ATP-dependent CellTiter-Glo assay (developed by Promega Corp) was utilized to control cell viability. In addition, biochemical Fluc enzyme assay was performed to assess direct inhibition of the Fluc enzymatic activity.
Hai, M., Muja, N., DeVries, G.H., Quarles, R.H. and Patel, P.I. Comparative analysis of Schwann cell lines as model systems for myelin gene transcription studies. J Neurosci Res, 2002. 69(4): pp 497-508
Huang, R., Southall, N., Wang, Y., Yasgar A., Shinn P., Jadhav, A. , Nguyen, D.-T. and Austin, C.P., The NCGC pharmaceutical collection: a comprehensive resource of clinically approved drugs enabling repurposing and chemical genomics. Sci Transl Med, 2011. 3(80): p. 80ps16.
Native S16 cells were seeded in white solid-bottom 1536 well plates at between 500-750 cells/6uL in DMEM medium containing 10% FBS, w/o phenol red. After overnight incubation at 37 degree Celsius/5% C02, 23 nL of compounds or DMSO were delivered to each well using a pin tool, followed by 24h-incubation at 37 degree Celsius/5% C02. Then one volume of CellTiter-Glo assay reagent (Promega) was added to each well for cell viability measured by a ViewLux plate reader (PerkinElmer). The % activity was determined by normalizing to the average readings from wells containing no cells relative to DMSO-treated cells (0% Activity). The concentration-effect curves were then classified based on curve quality (r2), response magnitude and degree of measured activity.
Potency is the fitted concentration of half-maximal effect.

Structure (SMILES)	Potency	activity change, negative = cytotoxicity
COc1cc(C(=O)N2CCOCC2)cc(OC)c1OC	inactive	–
CN(C)CCN(Cc1ccccc1)c1ccccn1	–	-7.48%
Nc1nc2c(ncn2CCC(CO)CO)c(=O)[nH]1	–	2.33%
COc1ccc(Cl)cc1C(=O)NCCc1ccc(S(=O)(=O)NC(=O)NC2CCCCC2)cc1	–	2.69%
CC(=O)NC(Cc1ccccc1)C(=O)O (stereo not given)	–	10.3%
O=S(=O)(O)NC1CCCCC1	–	10.1%
CC(=O)Oc1ccc(C2(c3ccc(OC(C)=O)cc3)C(=O)Nc3ccccc32)cc1	inactive	–
Nc1ccc(S(=O)(=O)Nc2nccs2)cc1	–	-0.325%
CN(C)CCCN1c2ccccc2CCc2ccccc21	–	-21.4%
O=C(O)[C@@H]1CSCN1	–	-6.41%
CC(C)c1c(C(=O)Nc2ccccc2)c(-c2ccccc2)c(-c2ccc(F)cc2)n1CC[C@@H](O)C[C@@H](O)CC(=O)O	–	3.93%
CC(=O)Nc1ccc(/C=N/NC(N)=S)cc1	inactive	–
O=C1NC(=O)[C@@]2(CCOc3ccc(F)cc32)N1	–	-16.1%
CC1=C(CC(=O)O)c2cc(F)ccc2/C1=C\c1ccc(S(C)=O)cc1 (stereo not given)	–	-2.45%
O=c1cc[nH]c(=O)[nH]1	–	31.9%
CN(C)CCCN1c2ccccc2Sc2ccc(Cl)cc21	8.09 µM (active)	–
Nc1ccc(S(=O)(=O)Nc2ccc(Cl)nn2)cc1	–	7.65% [at 25.7 µM]
NS(=O)(=O)c1cc2c(cc1Cl)NC(CSCc1ccccc1)=NS2(=O)=O	–	12.7% [at 25.7 µM]
Cc1cc(CC(=O)O)n(C)c1C(=O)c1ccc(Cl)cc1	inactive	–
NCC(=O)CCC(=O)O	–	5.46%

Structure (SMILES)	Potency	activity change, negative = cytotoxicity
O=C(Oc1ccccc1C(=O)O)c1ccccc1O	–	1.7%
Nc1ccc(S(=O)(=O)NC(=O)c2ccccc2)cc1	–	-0.39% [at 25.7 µM]
COc1ccc(S(=O)(=O)Nc2nnc(CC(C)C)s2)cc1	inactive	–
CSc1ccc2c(c1)N(CCC1CCCCN1C)c1ccccc1S2 (stereo not given)	32.2 µM (active)	–
O=c1cc[nH]c(=S)[nH]1	–	6.02%
Cc1cc(C(C#N)c2ccc(Cl)cc2)c(Cl)cc1NC(=O)c1cc(I)cc(I)c1O (stereo not given)	–	-15.9%
Cc1c(Cl)cccc1Nc1ccccc1C(=O)O	–	-12.1%
[Cl][In]([Cl])[Cl]	–	13.4%
CCOc1ccc2ccccc2c1C(=O)N[C@@H]1C(=O)N2[C@@H]1SC(C)(C)[C@@H]2C(=O)O	–	-0.0683% [at 25.7 µM]
CCCCOc1cc(C(=O)OCCN(CC)CC)ccc1N	–	-7.36% [at 25.7 µM]
C#CCN(C)Cc1ccccc1	–	1.37% [at 25.7 µM]
CN1CCCCC1CCN1c2ccccc2Sc2ccc(S(C)=O)cc21 (stereo not given)	–	-20.2%
COc1cc2[nH]c(=O)[nH]c(=O)c2cc1OC	–	4.94% [at 25.7 µM]
Cc1cc2c(cc1S(N)(=O)=O)S(=O)(=O)CCC2	–	-9.57% [at 25.7 µM]
O=S(=O)(O)c1cc(I)c(O)c2ncccc12	–	-2.42%
O=C(O)c1ccccc1O	–	0%
NC(CSCC(=O)O)C(=O)O (stereo not given)	–	6.75%
N[C@@H](CSCCCO)C(=O)O	–	-1.86%
CCCCCCCCCCCCCCCC(=O)NCCO	–	1.46%
CCCCN(CCCC)CC(O)c1cc(Cl)cc2c1-c1ccc(Cl)cc1/C2=C/c1ccc(Cl)cc1 (stereo not given)	28.7 µM (active)	–
